For test [1], the target named is Nuclear receptor subfamily 1 group I member 3 (Homo sapiens) (UniProt Q14994). Nature of the test: qHTS assay to identify small molecule agonists of the constitutive androstane receptor (CAR) signaling pathway (AID 1224839). Further: nearly all actives have a fitted effect of over 15% in size. Further: potency means the concentration at half of the fitted maximal effect.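 On activation: HepG2 cells stably carrying human CAR and a CYP2B6 luciferase reporter; series mostly up to about 92 µM.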 In short, it runs like this: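 Luminescence read-out (ONE-Glo, 30 min, room temperature) from double-stable HepG2-CYP2B6-hCAR cells exposed 24 h to 15-point compound series in presence of 0.75 uM PK11195 final.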
Chain of Nuclear receptor subfamily 1 group I member 3 (Homo sapiens) (Q14994 whole entry, looked up): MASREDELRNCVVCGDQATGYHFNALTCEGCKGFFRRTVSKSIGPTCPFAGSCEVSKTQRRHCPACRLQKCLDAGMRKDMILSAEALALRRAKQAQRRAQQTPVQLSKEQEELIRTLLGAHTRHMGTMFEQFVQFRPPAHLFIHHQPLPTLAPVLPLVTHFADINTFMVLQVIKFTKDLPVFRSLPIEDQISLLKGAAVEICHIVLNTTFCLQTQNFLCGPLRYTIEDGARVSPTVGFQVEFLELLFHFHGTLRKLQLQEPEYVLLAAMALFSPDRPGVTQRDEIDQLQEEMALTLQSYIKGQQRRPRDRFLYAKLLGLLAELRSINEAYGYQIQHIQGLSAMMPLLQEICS

Test [2] is described as follows: qHTS assay to identify small molecule antagonists of the estrogen related receptor signaling pathway with the pleiotropic PPARgamma coactivator (PGC) from Tox21 10K library - cell viability counter screen (AID 1224840; active means well fitted cell-killing curve with a large enough effect in the repeat runs, not every such curve was filed as active; further: nearly all actives have a fitted effect of over 40% in size). In short, it runs like this:
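Compounds in DMSO, alongside positive and negative controls, were pinned onto PGC/ERR cells (2,000 per well). Exposure lasted 17.5 hours at 37 C, followed by a 30-minute CellTiter-Fluor incubation and fluorescence reading.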
(In general: In qHTS, concentration-response curves come from the screen itself.)

The target of test [3] is Thyrotropin receptor (Homo sapiens) (UniProt P16473). Nature of the test: qHTS assay to identify small molecule agonists of the thyroid stimulating hormone receptor (TSHR) signaling pathway (AID 1224843; calls by dose curve; further: nearly all actives have a fitted effect of over 45% in size). The method in brief: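 Cell line HEK293 with TSHR; density 800/well. Exposure 30 min RT. Readout HTRF cAMP (cAMP-d2/anti-cAMP-cryptate), 1 h RT before reading.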
Chain of Thyrotropin receptor (Homo sapiens) (P16473 whole entry, looked up): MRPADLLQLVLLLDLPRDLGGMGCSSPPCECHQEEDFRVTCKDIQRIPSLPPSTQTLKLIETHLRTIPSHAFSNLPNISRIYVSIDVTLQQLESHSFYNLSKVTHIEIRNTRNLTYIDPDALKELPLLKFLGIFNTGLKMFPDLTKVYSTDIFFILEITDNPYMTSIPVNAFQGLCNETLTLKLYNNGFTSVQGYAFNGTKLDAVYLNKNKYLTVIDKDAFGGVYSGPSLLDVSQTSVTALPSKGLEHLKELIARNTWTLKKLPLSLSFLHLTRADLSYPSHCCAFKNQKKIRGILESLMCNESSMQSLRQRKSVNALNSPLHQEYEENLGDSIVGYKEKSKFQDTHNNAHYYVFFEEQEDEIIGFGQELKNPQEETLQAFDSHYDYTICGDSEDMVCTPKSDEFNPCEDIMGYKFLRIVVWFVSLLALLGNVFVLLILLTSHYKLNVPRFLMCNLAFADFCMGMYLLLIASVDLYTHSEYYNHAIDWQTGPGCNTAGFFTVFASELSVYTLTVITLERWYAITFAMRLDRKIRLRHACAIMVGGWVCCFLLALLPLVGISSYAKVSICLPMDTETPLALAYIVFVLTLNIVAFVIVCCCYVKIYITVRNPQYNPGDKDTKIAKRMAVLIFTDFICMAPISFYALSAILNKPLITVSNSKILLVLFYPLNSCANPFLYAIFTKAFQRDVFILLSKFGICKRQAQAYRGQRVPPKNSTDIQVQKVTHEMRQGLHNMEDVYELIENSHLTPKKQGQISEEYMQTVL
A short description of test [4]: qHTS assay to identify small molecule agonists of the hypoxia (HIF-1) signaling pathway - cell viability counter screen (AID 1224844; calls by dose curve; further: nearly all actives have a fitted effect of over 50% in size). The method in brief:
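Luminescent ATP content (CellTiter-Glo, 30 min, room temperature) served as the viability measure in HRE-bla ME-180 cells exposed to compounds for 17 hrs in low-serum medium (0.5% dialyzed FBS).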

Test [5] can be described thus: qHTS assay to identify small molecule agonists of H2AX (AID 1224845; active means well fitted activation curve with a large enough effect in the signal ratio in the repeat runs, not every such curve was filed as active; the % refers to the signal ratio). In short, it runs like this: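 Wild-type CHO-K1 cells plated overnight, then exposed 3 hr at 37C to compounds at 15 concentrations (0.76% DMSO). Lysed, then HTRF anti-pH2AX(S139)-cryptate/anti-H2AX-d2 detection after 24 hr at room temperature; emissions 665 and 620 nm.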
Test [6] in a line: qHTS assay to identify small molecule agonists of H2AX - cell viability counter screen (AID 1224847; calls by dose curve; further: top concentration of the series differs between compounds; nearly all actives have a fitted effect of over 30% in size). In short, it runs like this: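 CHO-K1 wt, 1000 cells/well, o/n 37C; cpds 15 conc, 3 h 37C, 0.76% DMSO; CellTiter-Glo, 30 min RT, luminescence.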
A short description of test [7]: qHTS RealTime-Glo MT Cell Viability Assay in HepG2 cells - 24 hour (AID 1224867). Further: nearly all actives have a fitted effect of over 50% in size. In short, it runs like this:
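HepG2 cells were seeded at 600 cells/well together with NanoLuc luciferase and a cell-permeant prosubstrate, preincubated 5 h at 37 C/5% CO2, then pin-dosed with compounds in DMSO. Nonlytic luminescence from viable cells was read at each time point.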

Test [8] is described as follows: qHTS RealTime-Glo MT Cell Viability Assay in HEK293 cells - 32 hour (AID 1224868). Further: top concentration of the series differs between compounds; nearly all actives have a fitted effect of over 50% in size. The method in brief: (§1)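 HEK293 cells were seeded at 600 cells/well together with NanoLuc luciferase and cell-permeant prosubstrate, preincubated 5 h at 37 C/5% CO2, then given compound in DMSO by pintool. Luminescence from viable-cell prosubstrate reduction was read repeatedly over 40 h.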

Test [9] in a line: A CellTox Green Cytotoxicity Assay to monitor cytotoxicity in HEK293 cells - 0 hour (AID 1224869). Further: nearly all actives have a fitted effect of over 50% in size. In short, it runs like this: (§2)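 Each value comes from one timepoint of a single continuous run in which HEK293 cells with CellTox Green were exposed to compound for up to 40 h at 37 C, dye fluorescence rising with cell death.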
Test [10] can be described thus: qHTS RealTime-Glo MT Cell Viability Assay in HepG2 cells - 40 hour (AID 1224870). Further: nearly all actives have a fitted effect of over 50% in size. In short, it runs like this: (§3)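 HepG2 cells mixed with RealTime-Glo MT reagents (NanoLuc plus cell-permeant prosubstrate) were seeded at 600 cells/well, incubated 5 h at 37 C/5% CO2, then pinned with compounds in DMSO; nonlytic luminescence tracked viability during 40 h treatment.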
Test [11] in a line: A CellTox Green Cytotoxicity Assay to monitor cytotoxicity in HEK293 cells - 40 hour (AID 1224871). Further: nearly all actives have a fitted effect of over 45% in size. In short, it runs like this: as §2
The nature of test [12]: qHTS RealTime-Glo MT Cell Viability Assay in HEK293 cells - 16 hour (AID 1224872). The method in brief: as §1
A short description of test [13]: qHTS RealTime-Glo MT Cell Viability Assay in HepG2 cells - 8 hour (AID 1224873). Further: nearly all actives have a fitted effect of over 55% in size. In short, it runs like this: as §3
Test [14] is described as follows: qHTS RealTime-Glo MT Cell Viability Assay in HEK293 cells - 40 hour (AID 1224874). Further: nearly all actives have a fitted effect of over 50% in size. The following applies: RealTime-Glo luminescence; max response: hits give low values. In short, it runs like this:
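qHTS format; HEK293 cells with NanoLuc/prosubstrate reagent, 37 C/5% CO2 for 5 h pre-dosing; compounds 23 nL in DMSO; luminescence at each time point reflects viable cells.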

The nature of test [15]: A CellTox Green Cytotoxicity Assay to monitor cytotoxicity in HEK293 cells - 24 hour (AID 1224875). Further: series mostly up to about 77 µM; nearly all actives have a fitted effect of over 45% in size. In short, it runs like this: as §2
Test [16] is described as follows: qHTS assay to identify small molecule agonists of the hypoxia (HIF-1) signaling pathway (AID 1224846; active means well fitted activation curve with a large enough effect in the signal ratio in the repeat runs, not every such curve was filed as active; the % refers to the signal ratio). In short, it runs like this: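 Measured by blue/green FRET after loading CCF4-AM: beta-lactamase expressed from a hypoxia response element in ME-180 cells. Test agents were delivered in DMSO and left 17 hrs; cells had been plated 5 hrs earlier in low-serum (0.5% dialyzed FBS) medium.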

Values without a mark were called inactive. Results filed as inconclusive are left out. Activity calls are given as the source filed them. Unless noted, the call rests on the fitted dose curve; in most records, active means well fitted curve in the direction sought with a large enough effect in the repeat runs; inconclusive means weak or mixed curves; inactive means no such curve, though single readings can be large; an effect the other way counts as inactive or inconclusive.
On the % scale 0 is the no-effect control and ±100 the full control effect.

On to `CC(C)COC(=O)c1ccccc1`, for which the Potency result in test [1], in [8], in test [9], in [11], in [12] and in test [15] was “inactive” throughout. In addition, the call in test [2], in test [3], in test [4], in test [5], in test [6] and in test [7] was inactive. For the same compound, the compound was called inactive in [10] and in test [13]. In test [14], the max response was 2.33%.
Turning to `CCCCCCC1(C)CCC(=O)O1` (stereo unspecified), the Potency entry in [1], in test [8], in test [9], in test [11], in test [12] and in test [15] was “inactive” in each case. The compound was classed as inactive in [2], in test [3], in [4], in [5], in test [16] and in test [10]. Moreover, in test [13], the compound was called inactive. The max response in test [14] is 3.32%.
For the compound `CCCC(=O)Nc1ccc(OCC(O)CNC(C)C)c(C(C)=O)c1` (stereo unspecified), the Potency entry in test [1], in test [8], in test [9], in test [11] and in test [12] was “inactive” throughout. Also, the compound was classed as inactive in test [2], in [3], in [4], in [5], in [6] and in test [7]. The compound was called inactive in test [10] and in test [13]. The max response in test [14] is 4%.
As to `CC(C)[C@H]1CC[C@H](C)C[C@@H]1O`, the Potency result in test [1], in [8], in [9], in [11], in test [12] and in [15] was “inactive” throughout. In addition, the compound was classed as inactive in test [2], in test [3], in test [4], in [5], in test [16] and in test [10]. Further, in test [13], the result was inactive. The max response in test [14] was 2.31%.
Regarding `N#Cc1cscn1`, the Potency entry in [1], in test [8], in test [11], in [12] and in [15] was “inactive” in each case. For the same compound, the outcome in test [2], in test [3], in test [4], in test [5], in [16] and in test [10] was inactive. In addition, in [13], the compound was classed as inactive. For the same compound, the max response in test [14] is 9.48%.
Regarding `Cc1ccc2c(c1)C(=O)c1ccccc1C2=O`, the Potency in [1] was 27.2 µM (active). Besides, the result in [2], in test [3], in test [4], in test [16], in [6] and in test [7] was inactive. Besides, the compound was classed as inactive in [10] and in [13]. The Potency entry in test [8], in test [9], in test [11] and in test [12] was “inactive” each time. Further, the max response in test [14] was 5.01%.
Regarding `N#CCC(=O)NN`, the Potency entry in test [1], in test [8], in [9], in test [11], in [12] and in test [15] was “inactive” throughout. Also, the compound was called inactive in test [2], in test [3], in [4], in test [16], in test [6] and in test [7]. The call in test [10] and in [13] was inactive. The max response in [14] was 1.05%.
As for `C=CC(=O)OCC1CCCO1` (stereo unspecified), the Potency result in [1], in [8], in [9], in test [11] and in [12] was “inactive” in each case. For the same compound, the compound was classed as inactive in [2], in [3], in test [4], in [16], in test [10] and in [13]. Moreover, the max response in test [14] is 0.647%.
On to `Cc1c(Cl)cccc1Cl`, for which the Potency result in test [1], in [8], in [9], in [11] and in test [12] was “inactive” throughout. In addition, the compound was classed as inactive in [2], in [3], in test [4], in test [16], in [6] and in test [7]. In addition, the compound was classed as inactive in test [10] and in test [13]. Moreover, in test [14], the max response is -1.25%.
In the case of `Cc1ccnc(N)c1`, the Potency result in test [1], in [8], in test [11], in test [12] and in [15] was “inactive” in each case. The call in [2], in test [3], in [4], in test [16], in test [6] and in test [7] was inactive. Moreover, the compound was called inactive in [10] and in test [13]. The max response in [14] was -4.39%.
On to `Cc1c(NC(=O)c2cccnc2)c(=O)n(-c2ccccc2)n1C`, for which the Potency result in [1], in test [8], in test [9], in [11], in [12] and in test [15] was “inactive” each time. The compound was called inactive in test [2], in [3], in test [4], in test [6], in test [7] and in test [10]. Also, the outcome in test [13] was inactive. Moreover, in [14], the max response is 2.99%.
Regarding `CO[Si](CCCn1c(=O)n(CCC[Si](OC)(OC)OC)c(=O)n(CCC[Si](OC)(OC)OC)c1=O)(OC)OC`, the Potency entry in test [1], in test [8], in [9], in test [11], in test [12] and in test [15] was “inactive” each time. Moreover, the result in test [2], in test [3], in [4], in test [6], in test [7] and in test [10] was inactive. Also, in test [14], the max response was 1.02%.
Take `CNCCS(=O)(=O)O`: the Potency entry in test [1], in [8], in test [9], in [11], in test [12] and in test [15] was “inactive” in each case. The compound was called inactive in test [2], in test [3], in test [4], in [16], in [6] and in test [7]. The compound was called inactive in test [10] and in test [13]. Also, the max response in test [14] was 4.21%.
For `CC(C)NCC(O)c1ccc2ccccc2c1` (stereo unspecified), the Potency entry in test [1], in test [8], in [9], in [11], in test [12] and in test [15] was “inactive” each time. In addition, the result in test [2], in [3], in test [4], in test [16], in test [6] and in test [7] was inactive. Besides, the compound was called inactive in test [10] and in test [13]. The max response in [14] is -5.31%.

The values are drawn from PubChem BioAssay (Tox21).
